Bioassay records as filed in PubChem BioAssay.
Sampled rows, rich in hits. Any-hit rate of the full collection: about 7.4%.
NPC1 promoter act: NPC1 promoter activation. AID 485313. Huh7 NPC1 promoter luciferase reporter, 24 h. 2.4% of 320,000 active. Potency, µM (highest dose often 9.22 µM), without a hit: at the top dose activation, actives largely listed as activators; also: % of control where 0% means no effect; nearly all actives have a fitted effect of over 60% in size
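Quantitative HTS used a cell-based reporter: Huh7 cells stably bearing the NPC1 promoter upstream of luciferase were treated with compounds for 24 h, and promoter activation was read as luminescence.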
Rab9 promoter act: activators of Rab9 promoter; Huh7 Rab9 promoter-luciferase reporter, luminescence, 24 h; Potency, µM (series often up to 9.22 µM), for inactives: at the highest dose activation, negative = inhibition, actives largely listed as activators; 2.8% of 320,000 active; also: % of control where 0% means no effect; nearly all actives have a fitted effect of over 60% in size
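Using Huh7 cells stably transfected with Rab9 promoter–luciferase, compounds were incubated 24 h at 37 °C, 5% CO2; luciferase luminescence was read 10 min after reagent addition.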
FLuc counter: inhibits or activates purified firefly luciferase, miR-21 counter-screen. Potency, µM (highest dose often 57.5 µM), inactives show at the highest dose activity change, negative = inhibition, actives largely listed as inhibitors. 6.9% of 360,000 active. P08659. purified FLuc, Km substrates, luminescence inhibition;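 also: plate controls were vehicle for no effect and reference inhibitor for full effect; nearly all actives have a fitted effect of over 55% in size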
Target sequence (P08659 whole entry, looked up): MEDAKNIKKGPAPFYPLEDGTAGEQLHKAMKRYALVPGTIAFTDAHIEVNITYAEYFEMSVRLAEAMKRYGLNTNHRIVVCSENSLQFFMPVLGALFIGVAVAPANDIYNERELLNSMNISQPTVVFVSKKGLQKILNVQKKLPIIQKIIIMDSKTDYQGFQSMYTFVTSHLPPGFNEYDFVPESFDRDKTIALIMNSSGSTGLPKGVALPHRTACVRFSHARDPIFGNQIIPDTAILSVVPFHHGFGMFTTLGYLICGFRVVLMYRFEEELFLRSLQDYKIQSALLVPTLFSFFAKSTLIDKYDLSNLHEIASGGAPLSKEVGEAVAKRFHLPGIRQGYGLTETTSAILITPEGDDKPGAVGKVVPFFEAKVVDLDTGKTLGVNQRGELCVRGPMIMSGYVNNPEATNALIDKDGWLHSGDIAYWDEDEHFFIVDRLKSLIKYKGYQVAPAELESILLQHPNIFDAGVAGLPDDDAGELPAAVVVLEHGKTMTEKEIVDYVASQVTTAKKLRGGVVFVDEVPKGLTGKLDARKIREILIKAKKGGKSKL
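Biochemical qHTS of compounds, final roughly 60 µM downward over six points, against 10 nM purified firefly luciferase using Km concentrations of substrates (10 uM D-luciferin, 10 uM ATP) in Tris acetate pH 7.5 buffer; luminescence output.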
ELG1 genotox: induces genotoxicity in HEK293T cells with luciferase-tagged ELG1 | AID 504466 | Potency, µM (titrated, usually from 46 µM), for inactives: at the highest dose activity change, positive = activation, hits mostly activators | HEK293T ELG1-luciferase reporter, luminescence, 16 h | 1.3% of 330,000 active; also: % of control where 0% means no effect; nearly all actives have a fitted effect of over 60% in size
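Luminescence read-out: rising ELG1-luciferase signal, reflecting elevated ELG1 protein under genetic stress, flags genotoxic compounds. Cells were treated for 16 hr at 37 °C before ONE-Glo detection.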
SMN2 splice up: increases expression of the SMN2 splice variant. 2.8% of 210,000 active. Potency, µM (titrated, usually from 46.1 µM), inactives show top-dose activity change, positive = activation, most hits filed as activators. HEK293 SMN2-luciferase splicing reporter, luminescence, 30-36 h; also: % of control where 0% means no effect; nearly all actives have a fitted effect of over 55% in size
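HEK293 cells carry an SMN2 […]–luciferase reporter in which exon 7 inclusion puts luciferase in frame. Cells were plated 10-12 h before compound addition, then incubated 30-36 h at 37C. ONE-Glo luminescence was read; sodium butyrate at 4.5 mM final served as control.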
* = called active by the depositor; ? = inconclusive; . = no result given; [ ] = another dose, or the depositor's remark. Calls follow the shape of the dose curve; as a rule, active = well fitted curve in the direction sought with a large enough effect; inconclusive = small, poorly fitted or top-dose-only effect, or another doubt; inactive = no such curve, though single readings can be large; an effect the other way counts as inactive or inconclusive. Potency is read from the fitted curve at half-maximal effect.

SMILES	NPC1 promoter act	Rab9 promoter act	FLuc counter	ELG1 genotox	SMN2 splice up
CC(CNC(=O)CCCn1c(=O)c2cccn2c2cccnc21)c1ccccc1 (stereo not drawn)	.	.	-11%	.	.
COc1ccc(-c2nc(-c3ccc(O)cc3O)cs2)cc1OC	16%	?	11µM*	?	?
O=C(CNC(=O)c1ccc(Cl)cc1)OCc1cc(=O)n2ccsc2n1	.	.	1%	.	.
COC(=O)c1cc(NS(=O)(=O)c2ccc3c(c2)OCCO3)ccc1Cl	.	.	?	.	-21%
COc1ccc(-c2nc(CS(=O)CC(=O)NCCc3ccccc3)c(C)o2)cc1OC (stereo not drawn)	.	.	-11%	.	3%
Cc1ccc(NC(=O)N2CCc3ccccc3C2)cc1C	2.8µM*	3.2µM*	8.5µM*	?	.
O=c1[nH]c(CSc2ccccn2)nc2c1oc1ccccc12	3.5µM*	0.79µM*	2.7µM*	?	1µM*
COc1cccc(NC(=O)CCC(=O)Nc2ccc3nc(N4CCOCC4)cc(C)c3c2)c1	?	2.5µM*	6µM*	13%	.
COc1ccc(C(=O)Nc2ccc(S(=O)(=O)N3CCCC3)cc2)cc1[N+](=O)[O-]	0%	2%	0%	-3%	.
CCOC(=O)Nc1nc2ccccc2s1	3.2µM*	3.5µM*	6.7µM*	3.7µM*	?
O=C(N/N=C/c1ccc2c(c1)OCO2)c1ccc(COc2cccc3cccnc23)cc1	18%	?	5.4µM*	0%	7%
CC(=O)Nc1cccc(C(=O)NCCc2ccco2)c1	?	?	?	23µM*	.
O=[N+]([O-])c1cccc(-c2nnc(-c3ccccc3)o2)c1	2.8µM*	2.2µM*	15µM*	?	20µM*
Cc1cccc(NC(=O)/C(C#N)=C\c2ccc(C(=O)O)cc2)c1	-6%	-5%	?	-9%	-7%
CCOC(=O)c1cccc(NS(=O)(=O)c2cc3c(cc2C)NC(=O)CO3)c1	.	.	5%	.	.
c1ccc(-n2nc3c(ccc4cnnc43)[nH]2)cc1	2.5µM*	1.8µM*	7.6µM*	?	?
O=C(N/N=C/c1ccc(OC2CSC2)cc1)c1ccccc1	3.2µM*	2.2µM*	2.4µM*	?	21%
COC(=O)/C(=N\OCc1ccc(C#N)cc1)c1c(C)nn(C)c1C	-4%	5%	1%	2%	.
CNc1nc(N2CCc3ccccc32)ncc1F	2.5µM*	2.2µM*	5.4µM*	?	?
COc1ccc(CNc2oc(-c3ccccc3)nc2C#N)cc1	10%	13%	?	?	7%
CN(C)S(=O)(=O)c1ccc(C(=O)Nc2ccccc2F)cc1	6%	1%	-8%	4%	11%
Cc1nc(-c2ccccc2)sc1C(N)=O	12%	9%	-15%	18%	22%
COc1ccc(CCNc2ncnc3c2c(C)c(C)n3CCO)cc1OC	-16%	-5%	?	-9%	.
COc1cc(/C=C2\CCc3c2nc2ccccc2c3C(=O)O)cc(OC)c1OC	2µM*	3.5µM*	0.85µM*	23µM*	.
COC(=O)c1ccc2c(c1)sc(=NC(=O)c1ccc(S(=O)(=O)N3CCCCC3)cc1)n2C	.	.	-1%	.	.
SMILES	NPC1 promoter act	Rab9 promoter act	FLuc counter	ELG1 genotox	SMN2 splice up
O=C1OCc2ccc(NC(=O)c3c(F)cccc3Cl)cc21	-3%	18%	-3%	9%	.
CC(C)CCNCC1OCc2ccccc2CO1	1%	-5%	-1%	3%	17%
O=S(=O)(Nc1ccc(-n2cnnn2)cc1)c1cccc(F)c1	-3%	-1%	0%	0%	.
COc1ccc(-c2noc(CSc3nnc(Cc4ccccc4)n3-c3ccccc3)n2)cc1OC	.	.	-13%	.	4%
O=C1NC(=Nc2cccnc2)S/C1=C/c1ccc(F)cc1	-4%	-6%	11µM*	3%	.
CC1(C)OCC(CSC2=C(SCC3COC(C)(C)O3)C(=O)c3ncccc3C2=O)O1 (stereo not drawn)	.	.	.	.	-32%
CCC(=O)Nc1ccc2oc(-c3cccnc3)nc2c1	?	3.5µM*	17µM*	?	.
CC(=O)Nc1cccc(/C(C)=N/NS(=O)(=O)c2ccccc2)c1	-4%	-4%	2%	1%	20%
CS(=O)(=O)Oc1ccc2c(c1)O/C(=C\c1cccc([N+](=O)[O-])c1)C2=O	3%	-1%	-3%	-1%	.
Cc1ccc(N(CCC#N)C(=O)COC(=O)c2cc(C)oc2C)cc1	1%	1%	.	1%	.
CCCCOc1ccccc1C(=O)NNC(=S)NC(=O)c1ccccc1[N+](=O)[O-]	-6%	-2%	3%	-1%	.
O=c1oc(Nc2ccccc2Cl)nc2ccccc12	3.5µM*	?	15µM*	21µM*	?
COC(=O)c1ccccc1NC(=O)c1sc(Cl)nc1C	0%	10%	?	1%	.
CCCOc1ccccc1/C=C1\SC(N2CCCCC2)=NC1=O	?	23%	12µM*	-10%	.
COc1ccc2nc(NC(=O)c3ccoc3C)sc2c1	0.63µM*	0.45µM*	1.2µM*	?	2µM*
COc1ccc(NC(=O)CSc2nnc(NC(=O)Nc3ccc(OC)cc3)s2)cc1	.	.	0.38µM*	.	.
Cc1sc2ncnc(Nc3ccc(O)cc3)c2c1C	0%	2%	-11%	7%	.
Brc1ccc(CSc2nnc(-c3ccco3)o2)cc1	-1%	8%	?	18%	13µM*
CN(C1CCCCC1)S(=O)(=O)c1ccc2c(c1)c(=O)c(C(=O)NCCc1ccccc1)cn2C	.	.	5%	.	0%
CCn1nc(C(=O)OCC(=O)c2ccc3c(c2)OCCO3)c2ccccc2c1=O	0%	-6%	2.4µM*	-1%	-7%
COC(=O)c1ccc(CNC(=O)CCc2c[nH]c3ccccc23)cc1	-1%	-2%	4%	7%	.
Cc1cccc(NC(=O)CSc2nnc(NC(=O)C3CCC3)s2)c1	1%	1%	-4%	-2%	.
Cc1ccc(C(=O)OCN2C(=O)c3ccccc3C2=O)cc1S(=O)(=O)N1CCOCC1	-2%	3%	2%	-2%	.
O=C(Nc1nncs1)c1cc(S(=O)(=O)N2CCOCC2)ccc1Cl	9%	-5%	-3%	-5%	.
C/C(=N\NC(=O)c1ccc(CN2CCOCC2)cc1)c1ccc(NC(=O)c2ccccc2)cc1	?	?	?	?	11µM*
Cc1ccccc1NC(=S)c1ccc2ccccc2n1	23%	-2%	13µM*	?	.
CCc1ccc(NC(=S)N2CCN(C)CC2)cc1	29%	?	6µM*	?	.
CSCc1ccc(C(=O)Nc2ccc(C(N)=O)cc2)cc1	2µM*	2.8µM*	5.4µM*	15µM*	11µM*
COc1cc(/C=N/NC(=O)/C(=C\c2ccc3c(c2)OCO3)NC(=O)c2ccccc2)ccc1O	-1%	-2%	?	0%	-9%
